LDHA inh – inhibitors of human lactate dehydrogenase A | 480,000 tested, 0.15% active | AID 1347041 | activity change, % (values are at about 110 or 230 µM) | purified LDHA, NADH/diaphorase-resazurin fluorescence; active compounds read low | P00338; in the data active = activity change below about -30%; inconclusive = mostly about -25% to -30%;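 note: plate controls were DMSO wells for no effect and wells without enzyme for full effect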
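Human LDH5 at 2 nM final in Tris HCl pH 7.4 with 0.06 mM NADH and 0.2 mM pyruvate, reacted 5 minutes at room temperature. Remaining NADH coupled via diaphorase/resazurin; resorufin fluorescence read at 0 and 20 minutes, normalized to enzyme-free and DMSO wells.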
HepG2 tox – HepG2 cytotoxicity, counter-screen for TGF-b inhibitors. AID 588856. Potency, µM (titrated, usually from 46.1 µM), inactives show at the highest dose activity change, negative = cytotoxicity, actives largely listed as cytotoxic. HepG2 CAGA-GFP viability, ATP luminescence, 18 h. 410,000 tested, 0.76% active; note: potency is the fitted concentration of half-maximal effect
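CellTiter-Glo luminescence gave cytotoxicity after 18 hours at 37 degrees C. The cells were HepG2 CAGA-GFP in 1% FBS DMEM, stimulated with 500 pg/mL TGF-beta after compound addition. %Activity was normalised to no-cell wells (complete cell-killing) and DMSO (no toxicity), and curves were fitted and classified.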
ATXN2 expr inh – ATXN2 expression inhibition. HEK-293 ATXN2-luciferase reporter, luminescence, 24 h. Potency, µM (titrated, usually from 57 µM), for the others: top-dose activity change, negative = inhibition, usual class: inhibitors. 360,000 tested, 0.72% active. AID 1745845; note: potency is the fitted concentration of half-maximal effect; % is set by controls: 0 for no effect and ±100 for the full control effect; nearly all actives have a fitted effect of over 55% in size
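ATXN2-luciferase reporter cells (luciferase flanked by upstream and downstream ATXN2 gene portions) were treated 24 h at 37 °C with compounds at up to 57 uM. SteadyGlo luminescence gave expression; GF-AFC fluorescence gave viability.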
IDH1 R132H inh – inhibitors of human mutant IDH1 R132H. O75874. IDH1-R132H enzyme, NADPH consumption, diaphorase/resazurin fluorescence. Potency, µM (titrated, usually from 76.6 µM), for inactives: at the top dose activity change, negative = inhibition, actives largely listed as inhibitors. 390,000 tested, 0.093% active. AID 602179; note: potency is the fitted concentration of half-maximal effect; % is set by controls: 0 for no effect and ±100 for the full control effect; nearly all actives have a fitted effect of over 65% in size
Target sequence (O75874 whole entry R132H, stated change not applied): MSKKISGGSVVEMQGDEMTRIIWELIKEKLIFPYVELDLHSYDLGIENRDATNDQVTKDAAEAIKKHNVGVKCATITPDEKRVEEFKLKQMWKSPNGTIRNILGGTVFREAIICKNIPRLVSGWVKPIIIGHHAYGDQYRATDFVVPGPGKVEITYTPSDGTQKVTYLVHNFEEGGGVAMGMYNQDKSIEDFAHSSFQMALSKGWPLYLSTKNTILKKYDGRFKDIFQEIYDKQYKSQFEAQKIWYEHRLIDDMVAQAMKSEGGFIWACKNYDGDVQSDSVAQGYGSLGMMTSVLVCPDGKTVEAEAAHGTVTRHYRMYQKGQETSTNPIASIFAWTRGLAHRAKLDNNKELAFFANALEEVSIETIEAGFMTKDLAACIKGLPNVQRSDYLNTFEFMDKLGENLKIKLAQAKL
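IDH1-R132H (0.5 ug/mL) preincubated 30 min with compound, then NADPH (0.016 mM) and alpha-KG (2 mM) added; 80 min at RT, pH 7.5. Remaining NADPH coupled via diaphorase/resazurin to fluorescence (540/590 nm); concentration-response curves normalized to no-enzyme control.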
TGFb SMAD3 inh – TGF-b pathway inhibition | HepG2 CAGA-GFP TGF-b/SMAD3 reporter, GFP fluorescence, 18 h; TGF-beta stimulated, 500 pg/mL final | Potency, µM (doses to about 46.1 µM), inactives show at the highest dose activity, negative = inhibition, actives largely listed as inhibitors | 410,000 tested, 1.2% active; note: potency is the fitted concentration of half-maximal effect; % is set by controls: 0 for no effect and ±100 for the full control effect; nearly all actives have a fitted effect of over 65% in size
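Read-out: total well GFP (ex488/em500-530) summed from mean per-cell fluorescence. Cells: HEPG2 CAGA-GFP, 1% FBS DMEM, 18 h at 37 degrees C with 500 pg/mL final TGF-beta. Unstimulated wells served as the full-inhibition control; stimulated DMSO wells = 0%.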
S2 tox – viability counter-screen for ATXN expression inhibitors. S2 cells (HEK-293 line with an ATXN2-luciferase reporter) viability, CellTiter-Fluor protease fluorescence, 24 h. Potency, µM (titrated, usually from 56.7 µM), actives largely listed as cytotoxic. 400,000 tested, 0.49% active. AID 651635; note: potency is the fitted concentration of half-maximal effect; nearly all actives have a fitted effect of over 40% in size
Starred values were filed as active, the others as inactive; i = inactive; ? = inconclusive; / = not tested or not shown; ! = not confirmed by another sample; [ ] = dose if it differs, or a comment. A selection: hits, their analogues and other compounds. The true share with any hit is near 2.2%. Unless noted, calls come from the whole dose curve; as a rule, active = well fitted curve in the direction sought with a large enough effect; inconclusive = small, poorly fitted or top-dose-only effect, or another doubt; inactive = no such curve, though single readings can be large; an effect the other way counts as inactive or inconclusive.

SMILES	LDHA inh	HepG2 tox	ATXN2 expr inh	IDH1 R132H inh	TGFb SMAD3 inh	S2 tox
COCCn1c(-c2ccc(Br)cc2)csc1=Nc1cccnc1	-4.9	-6.2%	-28.4%	14.3%	?	i
CCOc1cccc2sc(N(CCN(C)C)C(=O)c3cc4ccccc4cc3OC)nc12	0.8	-52.6%	20µM*	-8.9%	?	?
COc1cc(NC(=O)c2cc(Cl)ccc2Cl)ccc1NC(=O)c1cc2ccccc2o1	1.5	-27.6%	31.6µM*	11.5%	-20.7%	/
O=C(CN1CCN(c2nc(C(F)(F)F)nc3ccccc23)CC1)N1CCCC1	1.6	/	/	/	/	/
COc1c(C)cc(Br)cc1C(=O)Nc1cccc(-c2nc3ncccc3o2)c1	-9.5	-13.4%	22.4µM*	-9.5%	-8.2%	31.6µM*
CNc1oc(Cc2ccccc2)nc1S(=O)(=O)c1ccc(Cl)cc1	-9.5	-18.8%	25.6%	2.7%	-1.3%	?
COc1ccc(CNC(=O)C[C@H]2C(=O)N(Cc3ccc(OC)cc3)C[C@@H]2Cc2ccccc2)cc1	2.3	-16.7%	?	-3.6%	?	?
O=C(CNc1ccccc1)N/N=C/c1c(O)ccc2ccccc12	-9.2	-41.6%	7.08µM*	-2.4%	?	i
Cc1ccc(N(C(=O)c2snc(C(N)=O)c2N)C(CC(C)C)C(=O)NC2CCCC2)cc1 (centres undefined)	-1.6	-7.8%	1.1%	-5.2%	0.7%	i
O=C(N/N=C/c1c(O)ccc2ccccc12)Nc1ccccc1	5.2	-9.5%	/	2.3%	15.5%	i
Cc1ccc(-c2nnc(Nc3ccc(CC(N)=O)cc3)c3ccccc23)cc1	2.1	-46.9%	-3.5%	6.1%	12.6µM*	i
C=CC[n+]1c(/C=C/c2ccc(OC(C)=O)c(OC)c2)ccc2ccccc21	2.6	-56.5%	/	4.6%	-4.7%	15.8µM*
CC1CN(CCCCOc2ccc(C(C)C)cc2)CC(C)O1 (centres undefined)	-17.3	-21.0%	-14.6%	7.3%	-5.3%	i
COc1ccc(Br)cc1CNc1ccc(O)cc1	22.0	12.6µM*	0.0%	20.9%	?	i
O=C(Nc1c(-c2ccccc2)nc2ccccn12)c1cccc(F)c1	-31.1*	2.9%	-2.2%	8.3%	0.0%	i
CCOc1ccccc1CNCc1cccn1-c1nnc(N2CCN(c3ccccc3)CC2)s1	-6.8	-82.7%	17.8µM*	0.9%	?	?
Cc1cc(C)c(OCC(=O)Nc2cccc(-c3nc4ncccc4o3)c2)c(Br)c1	-23.3	-2.4%	12.4%	-14.0%	15.3%	i
O=C(CSc1cccc2cccnc12)N1CCCC1	12.1	15.8µM*	?	1.5%	?	?
CCCCn1c(N)c(N(CCOC)C(=O)C2CCCN(C(=O)c3ccc(Cl)cc3)C2)c(=O)[nH]c1=O (centres undefined)	-3.9	13.5%	-2.1%	9.7%	1.8%	i
CCC(C)NC(=O)c1oc2ccccc2c1CSc1nnc(C)s1 (centres undefined)	5.9	/	/	/	/	/
Cc1ccc(C(=O)O/N=C(\N)c2ccccn2)c(C)c1	-6.3	-12.8%	?	4.2%	-3.4%	?
CC(C)c1ccc2c(c1)CC[C@H]1[C@](C)(CN)CCC[C@]21C	-3.4	-111.3%	?	-10.3%	?	i
COc1ccc(CNC(=O)Nc2nc(C(N)Cc3ccc(C(F)(F)F)cc3)cs2)cc1 (centres undefined)	-3.6	-94.1%	?	/	15.8µM*	i
O=C(O)/C=C/C(=O)c1c(-c2ccccc2)[nH]c2ccccc12	-12.4	-2.2%	7.0%	7.8%	12.6µM*	i
C=CCNC(=S)Nc1sc2c(c1C(N)=O)CCCC2	-0.6	11.2µM*	-3.0%	4.7%	-23.2%	i
SMILES	LDHA inh	HepG2 tox	ATXN2 expr inh	IDH1 R132H inh	TGFb SMAD3 inh	S2 tox
CC1=C(C(=O)N2CCCCCC2)CC(CC(=O)NC2CCCCC2)C(=O)N1Cc1ccccc1 (centres undefined)	4.7	1.7%	-4.5%	/	?	?
CCOc1ccccc1NC(=O)C(=O)c1c[nH]c2c(CC)cccc12	-36.2*	/	/	/	/	/
Clc1ccccc1/C=C/c1nc(-c2ccccn2)no1	-9.4	-23.9%	5.01µM*	5.9%	28.5%	i
O=C(NCc1noc2ccccc12)N1CCN(c2ccccc2F)CC1	-2.4	-5.6%	13.9%	3.6%	10.6%	i
COC(=O)c1ccccc1NC(=O)CSc1nccn1C	-3.9	16.0%	-1.7%	8.4%	17.6%	i
O=C(O)CCc1ccc(-c2ccc(Br)cc2)n1CC(=O)O	-3.3	-11.4%	9.7%	13.5%	0.2%	i
Cc1cccc(Oc2nc(-c3ccccn3)nc3ccccc23)c1	0.6	11.2µM*	-8.0%	2.2%	?	?
Cc1ccc(S(=O)(=O)Nc2nc3ccccc3nc2Nc2ccc3c(c2)OCO3)c(C)c1	-10.6	/	/	/	/	/
Cc1cccnc1C(NC(=O)C1CCN(Cc2cn(C)c3ccccc23)CC1)c1ccc(Cl)cc1 (centres undefined)	-4.5	8.91µM*	?	/	?	?
COc1ccc(Br)cc1CNc1ccc2[nH]c(=O)[nH]c2c1	2.5	-11.4%	1.3%	7.9%	4.9%	i
COc1ccc2cc3cc(C(=O)Nc4ccccc4N4CCN(C)CC4)oc3nc2c1	-5.7	10µM*	?	9.1%	-8.9%	/
CCN1CCN(Cc2ccc(NC(=O)c3ccc(C)c(NC(=O)c4cccc5[nH]ccc45)c3)cc2C(F)(F)F)CC1	-4.6	-156.4%	?	-4.4%	?	/
O=C(CN1CCOCC1)N/N=C/c1ccco1	-1.7	0.0%	-6.8%	2.3%	-10.1%	i
COc1ccc(CC(N)c2csc(NC(=O)c3ccc(OC)cc3)n2)cc1 (centres undefined)	2.5	-29.9%	-36.6%	/	?	i
O=C1NC[C@H](Cc2ccccc2)N(C[C@H]2CCCN2C[C@H](Cc2ccccc2)N2C[C@H](Cc3ccccc3)N(CC3CCCCCC3)C(=O)C2=O)C1=O	-6.1	-70.2%	?	-24.2%	?	17.8µM*
O=C(O)c1nnsc1-c1csnn1	-12.2	-25.0%	-9.0%	0.3%	-3.5%	i
CC(=O)Nc1ccc(S(=O)(=O)NCCc2c[nH]c3ccc(C)cc23)cc1	6.9	-2.0%	8.4%	6.8%	-1.9%	i
O=C(C[C@@H]1C/C=C/CC[C@H](Cc2ccc(F)cc2)C(=O)OC[C@@H](Cc2ccccc2)NC1=O)N[C@H](CO)Cc1ccccc1	-3.5	-104.4%	11.2µM*	-4.3%[38.3 µM]	?	12.6µM*
Cc1ccc(NC(=O)CSc2ncccn2)cc1F	-8.1	-9.1%	/	3.7%	-8.1%	i

Bioassay records deposited in PubChem by National Center for Advancing Translational Sciences (NCATS).
